Experimental data reported in PubChem BioAssay (EPA / NIEHS).
Activity calls are given as the source filed them. Rule for the calls: active = hit-call score of the fitted dose curve at least 0.9, where 1 is the maximum; inactive = score below 0.9.

How the values were obtained:
[1] = APR_HepG2_CellLoss_72hr: Apredica 72-hour HepG2 Assay for Cell Loss (AID 2282915); conditions: high-content imaging
Procedure, shortened: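 Cell number comes from Hoechst 33342-labelled nuclei, imaged at 20x after 3.7% formaldehyde fixation. Dosing was 0.39–200 uM, ten concentrations in duplicate, 0.5% DMSO final, for 72 h. Bidirectional fit relative to DMSO baseline.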

[2] = APR_HepG2_P-H2AX_72hr: Apredica 72-hour HepG2 Assay for H2AX Phosphorylation (AID 2282916); conditions: imaging, actives raise or lower the signal;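 note: phospho-histone H2A.x immunostain intensity per cell marking DNA damage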
Procedure, shortened: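 HepG2 cells treated 72 h at 0.39–200 uM, 0.5% DMSO final, duplicates. Formaldehyde-fixed, Triton-permeabilised, immunostained for phospho-H2A.x with Hoechst; fluorescence imaged at 20x, bidirectional fit versus DMSO.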

[3] = APR_HepG2_MitoMembPot_72hr: Apredica 72-hour HepG2 Assay for Mitochondrial Membrane Potential (AID 2282917); conditions: imaging, actives raise or lower the signal
Procedure, shortened: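 Membrane potential read by MitoTracker Red CMXRos (250 nM, 30 min, pre-fixation) fluorescence imaging of HepG2 after 72 hr exposure. Ten concentrations, 0.39–200 uM, duplicate wells, 0.5% DMSO; fitted in both directions against DMSO baseline.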

[4] = APR_HepG2_MitoticArrest_72hr: Apredica 72-hour HepG2 Assay for Mitotic Arrest (AID 2282918); conditions: high-content imaging, actives raise or lower the signal
Procedure, shortened: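 Using high-content imaging of fixed HepG2 cells, phospho-histone H3 signal was measured following a 72 hr incubation with ten-point compound dilutions up to 200 uM. DMSO served as the negative control and baseline for bidirectional curve fitting.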

[5] = APR_HepG2_MicrotubuleCSK_72hr: Apredica 72-hour HepG2 Assay for Microtubule CSK Stabilty (AID 2282919); conditions: HepG2 microtubule cytoskeleton, high-content imaging, actives raise or lower the signal
Procedure, shortened: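 Read-out is tubulin fluorescence intensity from high-content imaging of HepG2 cells, with nuclei identified by Hoechst 33342. Treatment lasts 72 h at 0.39–200 uM, and curves are fitted bidirectionally against the DMSO negative control.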

[6] = APR_HepG2_P-H2AX_24hr: Apredica 24-hour HepG2 Assay for H2AX Phosphorylation (AID 2282920); conditions: high-content imaging, actives raise or lower the signal
Procedure, shortened: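 Human HepG2 liver cells, treated 24 hr with test chemicals (0.39–200 uM, final DMSO 0.5% v/v), are fixed and co-stained for phospho-H2A.x and c-Jun with Hoechst. Imaged intensity is fitted in both directions against DMSO controls.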

[7] = APR_HepG2_StressKinase_72hr: Apredica 72-hour HepG2 Assay for Stress Kinase (AID 2282921); conditions: HepG2 stress kinase (phospho-c-Jun) imaging, actives raise or lower the signal
Procedure, shortened: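 HepG2 cells treated 72 hr with 0.39–200 uM compound, 0.5% v/v DMSO, duplicate wells. After formaldehyde fixation and Triton permeabilization, stained with anti-phospho-c-Jun (1:500) and Cy3 secondary, imaged at 20x. Fitted in both directions against DMSO.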

[8] = APR_HepG2_p53Act_72hr: Apredica 72-hour HepG2 Assay for p53 Activation (AID 2282923); conditions: high-content imaging, actives raise or lower the signal;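 note: average cellular p53 protein immunofluorescence intensity in HepG2 cells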
Procedure, shortened: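 HepG2 cells exposed 72 h to 0.39–200 uM in 0.5% DMSO, duplicates. Fixed, permeabilized cells immunostained for p53 (Cy5) with Hoechst; imaged at 20x, fluorescence analyzed bidirectionally against DMSO.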

[9] = APR_HepG2_NuclearSize_72hr: Apredica 72-hour HepG2 Assay for Nuclear Size (AID 2282925); conditions: high-content imaging, actives raise or lower the signal
Procedure, shortened: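 HepG2; cpd 0.39–200 uM, 10 conc, duplicate; 72 h; DMSO 0.5% v/v; fix 3.7% formaldehyde 30 min RT; Triton permeabilization; Hoechst 2 ug/mL; HCS imaging 20x; nuclear diameter; gain/loss fit vs DMSO.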

[10] = molecular target: CCAAT/enhancer-binding protein beta (Homo sapiens) (UniProt P17676); test: ATG_C_EBP_CIS: Attagene CIS-FACTORIAL HepG2 Assay for human CCAAT/Enhancer Binding Protein (C/EBP) beta (AID 2282927); conditions: HepG2 Attagene cis-factorial transcription factor reporter; actives raise or lower the signal
Chain of CCAAT/enhancer-binding protein beta (Homo sapiens) (P17676 whole entry, looked up): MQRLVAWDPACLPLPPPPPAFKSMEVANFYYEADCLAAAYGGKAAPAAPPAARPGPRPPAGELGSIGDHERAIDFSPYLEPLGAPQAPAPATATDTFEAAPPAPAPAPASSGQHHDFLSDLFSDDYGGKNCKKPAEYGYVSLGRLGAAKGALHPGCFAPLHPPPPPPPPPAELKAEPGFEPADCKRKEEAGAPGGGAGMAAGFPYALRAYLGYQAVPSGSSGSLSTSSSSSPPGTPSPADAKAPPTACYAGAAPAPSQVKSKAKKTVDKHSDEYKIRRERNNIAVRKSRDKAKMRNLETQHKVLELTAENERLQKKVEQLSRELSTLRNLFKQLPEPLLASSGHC
Procedure, shortened: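 Changes in reporter mRNA, rather than exogenous chimeric receptor activity, reflect native C/EBP signalling in transfected HepG2 cells dosed for 24 h; transcripts are detected by RT-PCR and capillary electrophoresis.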

[11] = ATG_CMV_CIS: Attagene CIS-FACTORIAL HepG2 Assay for human CMV (Internal Marker) (AID 2282928); conditions: HepG2 CMV promoter reporter, transcription factor profiling; actives raise or lower the signal;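 note: endpoint acts as a background internal control marker rather than a target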
Procedure, shortened: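 HepG2 cells transiently transfected with multiple cis-regulated reporter units; 24 h compound exposure. Reporter mRNA quantified by RT-PCR, 6-FAM primer-extension labeling, HpaI digestion and capillary electrophoresis; bidirectional fitting against DMSO baseline.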

[12] = ATG_DR4_LXR_CIS: Attagene CIS-FACTORIAL HepG2 Assay for human Liver X Receptor (LXR), DR4 submotif (AID 2282929); conditions: HepG2 Attagene DR4 cis-reporter, mRNA transcription; actives raise or lower the signal
Procedure, shortened: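 After transient transfection with multiplexed cis-promoter reporter units, HepG2 cells received test chemicals for 24 h. Reporter mRNA induction, detected by fluorescence after RT-PCR and capillary electrophoresis, was scored relative to DMSO.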

[13] = molecular target: Aryl hydrocarbon receptor (Homo sapiens) (UniProt P35869); test: ATG_Ahr_CIS: Attagene CIS-FACTORIAL HepG2 Assay for human Aryl Hydrocarbon Receptor (Ahr) (AID 2282930); conditions: HepG2 AhR cis-factorial reporter transcription; actives raise or lower the signal
Chain of Aryl hydrocarbon receptor (Homo sapiens) (P35869 whole entry, looked up): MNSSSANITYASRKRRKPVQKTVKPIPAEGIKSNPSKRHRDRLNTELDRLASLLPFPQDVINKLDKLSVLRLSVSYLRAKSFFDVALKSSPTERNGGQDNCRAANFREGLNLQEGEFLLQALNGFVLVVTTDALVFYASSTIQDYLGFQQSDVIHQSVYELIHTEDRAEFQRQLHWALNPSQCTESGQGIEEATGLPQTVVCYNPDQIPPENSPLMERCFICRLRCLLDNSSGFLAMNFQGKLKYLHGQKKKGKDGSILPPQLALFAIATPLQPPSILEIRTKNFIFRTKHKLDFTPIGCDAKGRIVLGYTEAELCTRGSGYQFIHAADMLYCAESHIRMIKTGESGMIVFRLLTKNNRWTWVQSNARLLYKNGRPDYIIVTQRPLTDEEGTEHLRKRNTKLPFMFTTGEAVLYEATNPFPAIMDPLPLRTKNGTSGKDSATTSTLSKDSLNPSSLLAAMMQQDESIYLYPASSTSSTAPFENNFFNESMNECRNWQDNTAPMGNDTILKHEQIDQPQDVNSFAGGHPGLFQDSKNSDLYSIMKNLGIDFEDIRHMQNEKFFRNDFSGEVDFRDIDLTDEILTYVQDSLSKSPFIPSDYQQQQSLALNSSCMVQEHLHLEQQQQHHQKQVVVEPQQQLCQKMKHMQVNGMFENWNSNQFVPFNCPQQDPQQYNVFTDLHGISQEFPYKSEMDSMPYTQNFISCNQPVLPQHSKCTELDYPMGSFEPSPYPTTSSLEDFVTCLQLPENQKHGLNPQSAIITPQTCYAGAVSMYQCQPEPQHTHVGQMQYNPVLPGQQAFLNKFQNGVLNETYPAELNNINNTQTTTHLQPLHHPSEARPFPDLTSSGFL
Procedure, shortened: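 HepG2, transient MRTU (cis) transfection, 24 h exposure. RNA → cDNA → PCR → 6-FAM primer extension → HpaI 2 h 37 C → CE. Fit: bidirectional, DMSO baseline.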

[14] = ATG_AP_1_CIS: Attagene CIS-FACTORIAL HepG2 Assay for human Activator Protein 1 (AP-1) (AID 2282931); conditions: HepG2 Attagene cis-factorial AP-1 reporter mRNA; actives raise or lower the signal
Procedure, shortened: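 After 24 h incubation with test chemical, RNA from transfected HepG2 cells was reverse-transcribed, amplified, fluorescently labelled and digested before capillary electrophoresis. Reporters were driven by cis-regulatory promoters; activity fitted bidirectionally versus DMSO.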

[15] = ATG_AP_2_CIS: Attagene CIS-FACTORIAL HepG2 Assay for human Activator Protein 2 (AP-2) (AID 2282932); conditions: HepG2 AP-2 cis-reporter, Attagene transcription factor profiling; actives raise or lower the signal
Procedure, shortened: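 HepG2, transient MRTU transfection, cis-regulated reporters; 24 h compound exposure; RNA isolated, RT-PCR, 6-FAM labelling, HpaI digest, CE fluorescence. DMSO = negative control/baseline, bidirectional fit.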

[16] = APR_HepG2_MitoMass_72hr: Apredica 72-hour HepG2 Assay for Mitochondrial Mass (AID 2282924); conditions: high-content imaging, actives raise or lower the signal;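 note: MitoTracker Red CMXRos stain intensity per cell imaged as mitochondrial mass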
Procedure, shortened: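 HepG2, 72 hr cmpd, 10 conc 0.39–200 uM in dup, DMSO 0.5% v/v. MitoTracker Red CMXRos 250 nM 30 min pre-fix; formaldehyde 3.7% fix 30 min RT. HCS imaging, gain/loss fit vs DMSO.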

[17] = molecular target: Retinoic acid receptor alpha (Homo sapiens) (UniProt P10276); test: ATG_DR5_RAR_CIS: Attagene CIS-FACTORIAL HepG2 Assay for human Retinoic Acid Receptor Alpha (RARE), DR5 submotif (AID 2282934); conditions: HepG2 Attagene cis-factorial RARE DR5 reporter, mRNA; actives raise or lower the signal;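 for AC50: reporter responds to endogenous RAR alpha beta and gamma in HepG2 not RARA alone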
Chain of Retinoic acid receptor alpha (Homo sapiens) (P10276 whole entry, looked up): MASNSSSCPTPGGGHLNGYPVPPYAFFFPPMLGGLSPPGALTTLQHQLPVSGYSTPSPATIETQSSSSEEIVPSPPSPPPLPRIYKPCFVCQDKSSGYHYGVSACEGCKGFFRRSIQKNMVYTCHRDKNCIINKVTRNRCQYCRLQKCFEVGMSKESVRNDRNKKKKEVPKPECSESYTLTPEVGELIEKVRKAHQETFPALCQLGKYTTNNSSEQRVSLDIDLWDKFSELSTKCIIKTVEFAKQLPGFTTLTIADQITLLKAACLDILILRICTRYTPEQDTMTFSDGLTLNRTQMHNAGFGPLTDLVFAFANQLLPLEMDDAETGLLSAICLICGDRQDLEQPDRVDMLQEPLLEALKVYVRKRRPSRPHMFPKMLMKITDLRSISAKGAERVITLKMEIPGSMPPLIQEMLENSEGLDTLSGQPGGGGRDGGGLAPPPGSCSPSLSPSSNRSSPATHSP
Procedure, shortened: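 HepG2, transient cis-reporter transfection, 24 h exposure. mRNA readout: RT-PCR, FAM label, HpaI cut, capillary electrophoresis. DMSO baseline, gain/loss fitting.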

[18] = APR_HepG2_StressKinase_24hr: Apredica 24-hour HepG2 Assay for Stress Kinase (AID 2282922); conditions: HepG2 stress kinase (phospho-c-Jun) imaging, actives raise or lower the signal
Procedure, shortened: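 HepG2, 24 hr dosing, 0.39–200 uM in duplicate, 0.5% DMSO; formaldehyde fix (3.7%), 0.5% Triton X-100; anti-phospho-c-Jun + Cy3 secondary, Hoechst counterstain; ArrayScan imaging; bidirectional curve fit vs DMSO baseline.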

[19] = ATG_CRE_CIS: Attagene CIS-FACTORIAL HepG2 Assay for human cAMP Responsive Element (CRE) binding protein 3 (AID 2282926); conditions: HepG2 CRE cis-reporter, Attagene multiplexed mRNA; actives raise or lower the signal
Procedure, shortened: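 Transfected HepG2 were treated for 24 hours, then RNA was extracted and reporter cDNA amplified with sequence-specific primers. Labelled fragments were separated by capillary electrophoresis, and the CRE signal was fitted bidirectionally with DMSO as baseline.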

[20] = ATG_BRE_CIS: Attagene CIS-FACTORIAL HepG2 Assay for human Bone Morphogenetic Protein (BMP) Response Element (BRE) (AID 2282933); conditions: HepG2 BMP response element reporter, Attagene transcription factor profiling; actives raise or lower the signal
Procedure, shortened: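 Fluorescence-labelled reporter cDNA fragments, separated by capillary electrophoresis, gave the signal for this component of a 52-readout multiplex. HepG2 cells were transfected, exposed to chemicals for 24 h, and compared with DMSO using bidirectional fitting.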

Measured: AC50

CN[C@H]1CC[C@@H](c2ccc(Cl)c(Cl)c2)c2ccc(S(N)(=O)=O)cc21
active: [1] 6.85 µM | [2] 100 µM | [4] 3.89 µM | [5] 12.1 µM | [6] 100 µM | [7] 123 µM
not listed: [16] | [17] | [18] | [19] | [20]
inactive: all other assays above

CN1CCCC1=O
not listed: [18] | [19] | [20]
inactive: all other assays above

Cc1ccc(N(C)C)cc1
not listed: [6] | [10] | [20]
inactive: all other assays above

Cc1ccc2ncccc2c1
not listed: [6] | [19]
inactive: all other assays above

Cc1cc(NC(=O)C(=O)O)cc(C)c1Oc1ccc(O)c2c1CCC2
active: [12] 156 µM
not listed: [9] | [16] | [17] | [18] | [19] | [20]
inactive: all other assays above

CCCCCCCCCCCCCO
active: [1] 113 µM | [2] 108 µM | [3] 120 µM | [4] 104 µM | [11] 59.4 µM | [14] 34.3 µM | [20] 34.3 µM | [17] 11.7 µM
not listed: [9] | [16] | [18] | [19]
inactive: all other assays above

Cc1oc(-c2ccccc2)nc1CCOc1cccc2c1ccn2CCC(=O)O
active: [11] 19.8 µM | [12] 19.8 µM
not listed: [10] | [16] | [18] | [19] | [20]
inactive: all other assays above

NCCO
not listed: [9] | [10] | [18] | [20]
inactive: all other assays above

CCCCCCCCCCCC(=O)OC
not listed: [6] | [10] | [17] | [19]
inactive: all other assays above

Nc1ccc2c(c1)C(=O)c1ccccc1C2=O
active: [1] 11.5 µM | [2] 16.2 µM | [4] 10.2 µM | [6] 21.2 µM | [8] 19.3 µM
not listed: [10] | [18]
inactive: all other assays above

Cc1ccc(C)c(O)c1C
active: [1] 12.4 µM | [4] 13.4 µM | [8] 16.9 µM
not listed: [9] | [16] | [18] | [19]
inactive: all other assays above

CC(C)(C)c1cc(O)c(C(C)(C)C)cc1O
inactive: [5] | [7] | [16] | [13] | [15]
active: [1] 51.6 µM | [2] 36 µM | [3] 104 µM | [4] 11.8 µM | [18] 93.1 µM | [8] 12.5 µM | [19] 23 µM | [10] 89.1 µM | [11] 30.2 µM | [12] 29.5 µM | [14] 31 µM | [17] 57.1 µM

COc1cc(C=O)ccc1O
active: [13] 80.8 µM | [17] 31.1 µM
not listed: [6] | [9] | [10] | [19]
inactive: all other assays above

CCOC(=O)CCC(=O)OCC
active: [13] 75.7 µM
not listed: [6] | [9] | [10] | [20]
inactive: all other assays above

C=CCOC(=O)c1ccccc1C(=O)OCC=C
active: [10] 26.4 µM | [11] 26.2 µM | [12] 26.2 µM | [14] 25.8 µM
not listed: [9] | [16] | [18]
inactive: all other assays above

Oc1ccc2c(c1)OC[C@@H](N1CCC(O)(c3ccc(F)cc3)CC1)[C@H]2O
active: [13] 50 µM
not listed: [6] | [9] | [20]
inactive: all other assays above
